Source: PubChem BioAssay (NCATS)
Results filed as inconclusive are left out. The source made the active and inactive calls. Unless noted, calls follow the shape of the dose curve; as a rule, active = well fitted curve in either direction with a large enough effect (not every such curve was filed as active); inconclusive = small, poorly fitted or top-dose-only effect, or another doubt; inactive = flat fitted curve, though single readings scatter.

Key:
[1] = molecular target: Lysosomal acid glucosylceramidase (Homo sapiens) (UniProt P04062); experiment: Glucocerebrosidase-p2 (AID 348; in the data active = potency below about 10 µM; also: potency is read from the fitted curve at half-maximal effect); details: purified GBA, blue fluorogenic substrate, 40 min
Procedure, shortened: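 Compounds titrated from 0.6 nM upwards against 0.2 nM enzyme in pH 5.9 citric acid/KH2PO4, taurocholate, tween-20; blue fluorogenic substrate 80 uM, 40 min room temperature, stopped and read Ex 365/Em 440 for AC50.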

[2] = AP1 Signaling Pathway (AID 357); details: ME-180 AP-1-bla reporter, EGF-induced, beta-lactamase ratio, 5 h; at 7.69 µM (top of the series) unless noted;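 also: ME-180 reporter cells stimulated with EGF at its EC50 level; % is scaled to controls: 0 for no effect and ±100 for the full control effect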
Procedure, shortened: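 First, ME-180 AP-1-bla cells were cultured overnight at 37 °C in low-serum Opti-MEM. Next, titrated compounds with EC50 EGF were incubated 5 hours. Finally, CCF4 was added for 2.5 hours and the 460/530 nm ratio recorded.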

[3] = NFAT Signaling Pathway (AID 444); details: Jurkat NFAT-bla M1, carbachol, beta-lactamase ratio, 5 h; at 7.69 µM (top of the series) unless noted;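 also: carbachol stimulus at about its EC50 of 1 µM final; % is scaled to controls: 0 for no effect and ±100 for the full control effect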
Procedure, shortened: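 Jurkat cells carrying an NFAT-driven β-lactamase reporter and co-transfected muscarinic M1 receptor were treated with compound plus carbachol (1 uM final, an EC50 level) for 5 h at 37 °C. CCF4 loading followed for 1 h at RT; 460/530 nm ratio gave %activity.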

[4] = Stat Signaling Pathway (AID 446); details: ME-180 SIE beta-lactamase reporter, IL-6 stimulated, 5 h; at 7.69 µM (top of the series) unless noted;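 also: ME-180 cervical cancer cells given 40 pM IL-6 alongside compound; SIE-controlled beta-lactamase reporter measured as 460/530 nm FRET emission ratio; % is scaled to controls: 0 for no effect and ±100 for the full control effect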
Procedure, shortened: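 Screening format detects activators and inhibitors alike: ME-180 SIE-bla cells stimulated at 40 pM IL-6 for 5 hrs with compound, then dual-emission beta-lactamase read at 405 nm excitation.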

[5] = molecular target: Glucocorticoid receptor (Homo sapiens) (UniProt P04150); experiment: GR-EFC Redistribution (AID 451; calls by dose curve; also: potency is read from the fitted curve at half-maximal effect); details: CHO-K1 GR-EFC translocation, beta-gal luminescence, 2 h
Procedure, shortened: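 CHO-K1 cells stably expressing nuclear-localized β-gal enzyme acceptor and GR fused C-terminally to the enzyme donor fragment; ligand-driven nuclear translocation restores β-gal by complementation. Compounds titrated up to 46 uM final, 2 h at 37 °C; luminescence read.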

[6] = molecular target: Mitogen-activated protein kinase 10 (Mus musculus) (UniProt Q61831); experiment: JNK3 AlphaScreen Assay (AID 530); details: JNK3 lysate, c-Jun phosphorylation; series mostly up to 11.4 µM;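 also: kinase came from lysate of stimulated human HepG2 cells; signal reports phosphorylation of biotinylated GST-cJun 1-79 at Ser73 with 10 µM ATP; % is scaled to controls: 0 for no effect and ±100 for the full control effect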
Procedure, shortened: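 Inhibitors reduce antibody binding to phosphorylated biotin-cJun, lowering AlphaScreen luminescence. Lysates from HepG2 cells pre-activated by IL-1beta plus TNF-alpha supplied JNK3; compounds were titrated.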

[7] = molecular target: 3',5'-cyclic-AMP phosphodiesterase 4B (Homo sapiens) (UniProt Q07343); experiment: qHTS Assay for Inhibitors of PDE-IV (AID 607; active = well fitted activation curve with a large enough effect in the main read-out, with a control signal flat, not every such curve was filed as active; also: % of control where 0% means no effect); details: HEK293 ACTOne CNG channel cells, membrane potential fluorescence; series mostly up to 22.9 µM
Procedure, shortened: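 The readout is membrane depolarisation from a cAMP-sensing CNG channel, detected with a potential dye at ex 535/em 590. Cells were HEK293-derived (endogenous PDE-IV) at 1000 cells/well, titrated up to 22.9 uM final.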

[8] = molecular target: Glucocorticoid receptor (Homo sapiens) (UniProt P04150); experiment: GR-GFP Redistribution (AID 450;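 active = compounds whose dose series gives a full or clear partial fitted curve of increased nuclear translocation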; also: potency is read from the fitted curve at half-maximal effect); details: U2OS GR-GFP nuclear translocation, laser cytometry, 2 h
[9] = qHTS Assay for Identification of Small Molecule Agonists for Hypoxia Response Element Signaling Pathway (AID 914; active = well fitted activation curve with a large enough effect in the signal ratio, with a control signal flat, not every such curve was filed as active; the % refers to the signal ratio; also: % of control where 0% means no effect); details: ME-180 (cervical carcinoma) HRE-bla reporter, beta-lactamase ratio, CoCl2, 17 h; activation: stronger effect = higher value
Procedure, shortened: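 HRE-bla ME-180 cells, overnight plating in Opti-MEM with 0.5% dialyzed FBS; cpd titration + EC50 CoCl2, 17 h, 37 degrees Celsius; CCF4 2.5 h RT; 460/530 nm ratio; AC50.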

[10] = molecular target: Cytochrome P450 3A4 (Homo sapiens) (UniProt P08684); experiment: qHTS Assay for Activators of Cytochrome P450 3A4 (AID 885; active = well fitted curve in the direction sought with a large enough effect; an effect the other way counts as inactive or inconclusive; also: nearly all actives have a fitted effect of over 65% in size); details: recombinant CYP3A4, Luciferin-PPXE luminescence, 60 min; series mostly up to 11.4 µM
Procedure, shortened: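 Steps: enzyme/substrate mix dispensed; compound added, 10 min RT; NADPH regeneration solution added, 60 min RT; luciferin detection buffer stops reaction; 20 min later luminescence measured.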

[11] = molecular target: Cytochrome P450 2C9 (Homo sapiens) (UniProt P11712); experiment: qHTS Assay for Inhibitors and Substrates of Cytochrome P450 2C9 (AID 883; active = well fitted curve in the direction sought with a large enough effect; an effect the other way counts as inactive or inconclusive; also: % is scaled to controls: 0 for no effect and ±100 for the full control effect; nearly all actives have a fitted effect of over 60% in size); details: recombinant CYP2C9, luciferin-H luminescence, 60 min; series mostly up to 11.4 µM
Procedure, shortened: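 CYP2C9 deoxyluciferin hydroxylation, 37C, 60 min with NADPH regeneration; 10nM enzyme, 100uM Luciferin-H (KM). Glo detection reagent stopped reaction; luminescence normalized to sulphaphenazole (57uM) full inhibition.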

[12] = molecular target: Cytochrome P450 3A4 (Homo sapiens) (UniProt P08684); experiment: qHTS Assay for Inhibitors and Substrates of Cytochrome P450 3A4 (AID 884; active = well fitted curve in the direction sought with a large enough effect; an effect the other way counts as inactive or inconclusive; also: % is scaled to controls: 0 for no effect and ±100 for the full control effect; nearly all actives have a fitted effect of over 50% in size); details: recombinant CYP3A4, Luciferin-PPXE luminescence; series mostly up to 57.1 µM
Procedure, shortened: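 20 nM human CYP3A4 with 25 uM Luciferin-PPXE (at KM) in 200 mM KPO4, preincubated 10 min with compound; NADPH regeneration started a 60 min RT reaction. Luciferin detected by luminescence, normalized to 57 uM ketoconazole as full inhibition.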

[13] = molecular target: Cytochrome P450 2D6 (Homo sapiens) (UniProt P10635); experiment: qHTS Assay for Inhibitors and Substrates of Cytochrome P450 2D6 (AID 891; active = well fitted curve in the direction sought with a large enough effect; an effect the other way counts as inactive or inconclusive;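 also: luciferin methyl ether substrate demethylated by CYP2D6 with NADPH regeneration; % is scaled to controls: 0 for no effect and ±100 for the full control effect; nearly all actives have a fitted effect of over 60% in size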); details: recombinant CYP2D6, luciferin-ME EGE luminescence; series mostly up to 11.4 µM
Procedure, shortened: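 Human CYP2D6 (5 nM) with 30 uM Luciferin-ME EGE (at Km) in 100 mM KPO4, compound preincubated 10 min, then NADPH regeneration system for 60 min at room temperature. Luciferin read by luminescence; normalized to 1.43 uM quinidine.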

[14] = molecular target: Cytochrome P450 2C19 (Homo sapiens) (UniProt P33261); experiment: qHTS Assay for Inhibitors and Substrates of Cytochrome P450 2C19 (AID 899; active = well fitted curve in the direction sought with a large enough effect; an effect the other way counts as inactive or inconclusive; also: % is scaled to controls: 0 for no effect and ±100 for the full control effect; nearly all actives have a fitted effect of over 60% in size); details: recombinant CYP2C19, luciferin-H EGE luminescence; series mostly up to 11.4 µM
Procedure, shortened: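 In 50mM KPO4, the reaction held 5nM enzyme and KM-level (10uM) Luciferin-H EGE; it ran 60 min at 37C after NADPH regeneration and a 10 min compound preincubation. Luminescence values were scaled to 57uM ketoconazole as complete inhibition.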

Sequence of Glucocorticoid receptor (Homo sapiens) (P04150 whole entry, looked up, the tested form may be a part): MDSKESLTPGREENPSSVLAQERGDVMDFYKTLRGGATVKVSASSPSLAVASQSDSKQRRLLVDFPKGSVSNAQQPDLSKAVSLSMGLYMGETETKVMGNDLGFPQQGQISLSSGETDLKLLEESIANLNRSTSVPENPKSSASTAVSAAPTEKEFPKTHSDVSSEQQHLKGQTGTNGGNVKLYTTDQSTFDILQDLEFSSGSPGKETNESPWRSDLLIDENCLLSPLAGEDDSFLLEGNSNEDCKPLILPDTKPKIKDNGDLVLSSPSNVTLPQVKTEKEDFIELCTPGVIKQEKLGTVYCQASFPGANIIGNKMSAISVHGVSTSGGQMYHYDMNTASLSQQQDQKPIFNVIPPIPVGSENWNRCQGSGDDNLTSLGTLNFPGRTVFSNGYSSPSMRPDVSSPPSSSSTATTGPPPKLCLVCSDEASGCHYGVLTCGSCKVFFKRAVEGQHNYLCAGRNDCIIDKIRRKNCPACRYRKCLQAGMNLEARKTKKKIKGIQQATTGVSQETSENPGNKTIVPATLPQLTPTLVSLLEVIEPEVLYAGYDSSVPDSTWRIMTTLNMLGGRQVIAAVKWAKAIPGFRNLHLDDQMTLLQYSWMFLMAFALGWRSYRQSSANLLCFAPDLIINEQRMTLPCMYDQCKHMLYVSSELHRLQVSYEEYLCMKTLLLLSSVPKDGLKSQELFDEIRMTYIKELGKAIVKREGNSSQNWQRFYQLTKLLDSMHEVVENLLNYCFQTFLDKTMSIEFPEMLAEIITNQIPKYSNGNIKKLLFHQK
Sequence of 3',5'-cyclic-AMP phosphodiesterase 4B (Homo sapiens) (Q07343 whole entry, looked up): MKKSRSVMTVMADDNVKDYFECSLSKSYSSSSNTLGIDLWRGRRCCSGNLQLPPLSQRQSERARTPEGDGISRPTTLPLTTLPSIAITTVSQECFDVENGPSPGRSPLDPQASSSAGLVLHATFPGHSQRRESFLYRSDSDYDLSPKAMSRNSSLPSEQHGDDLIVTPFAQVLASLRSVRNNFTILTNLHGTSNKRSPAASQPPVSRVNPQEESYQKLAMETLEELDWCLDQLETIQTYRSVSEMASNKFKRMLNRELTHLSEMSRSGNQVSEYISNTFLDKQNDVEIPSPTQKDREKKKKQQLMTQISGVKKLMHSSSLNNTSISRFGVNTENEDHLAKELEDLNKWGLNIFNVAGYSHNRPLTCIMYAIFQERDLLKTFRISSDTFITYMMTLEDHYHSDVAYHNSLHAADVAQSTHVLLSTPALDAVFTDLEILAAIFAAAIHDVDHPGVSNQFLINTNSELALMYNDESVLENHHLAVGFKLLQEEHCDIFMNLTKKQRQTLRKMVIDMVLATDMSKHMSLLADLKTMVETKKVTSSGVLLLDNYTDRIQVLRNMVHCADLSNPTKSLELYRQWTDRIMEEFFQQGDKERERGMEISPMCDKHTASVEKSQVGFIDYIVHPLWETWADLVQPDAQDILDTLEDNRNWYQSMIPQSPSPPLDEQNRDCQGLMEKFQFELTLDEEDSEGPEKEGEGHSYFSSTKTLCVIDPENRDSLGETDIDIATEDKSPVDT
Sequence of Lysosomal acid glucosylceramidase (Homo sapiens) (P04062 whole entry, looked up): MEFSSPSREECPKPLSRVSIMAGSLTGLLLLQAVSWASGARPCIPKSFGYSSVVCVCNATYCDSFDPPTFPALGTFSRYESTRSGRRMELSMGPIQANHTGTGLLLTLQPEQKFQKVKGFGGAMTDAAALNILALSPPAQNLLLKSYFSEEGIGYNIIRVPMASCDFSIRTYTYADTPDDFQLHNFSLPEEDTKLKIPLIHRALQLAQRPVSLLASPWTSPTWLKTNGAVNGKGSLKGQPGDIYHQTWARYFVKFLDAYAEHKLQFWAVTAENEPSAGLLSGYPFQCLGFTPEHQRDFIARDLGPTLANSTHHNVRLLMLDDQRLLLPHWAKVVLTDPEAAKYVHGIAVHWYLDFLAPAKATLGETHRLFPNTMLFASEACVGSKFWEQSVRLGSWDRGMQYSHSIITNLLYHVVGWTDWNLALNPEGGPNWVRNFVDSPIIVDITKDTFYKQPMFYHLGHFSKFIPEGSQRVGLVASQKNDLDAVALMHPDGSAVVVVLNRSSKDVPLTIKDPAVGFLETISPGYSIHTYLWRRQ
Sequence of Cytochrome P450 3A4 (Homo sapiens) (P08684 whole entry, looked up): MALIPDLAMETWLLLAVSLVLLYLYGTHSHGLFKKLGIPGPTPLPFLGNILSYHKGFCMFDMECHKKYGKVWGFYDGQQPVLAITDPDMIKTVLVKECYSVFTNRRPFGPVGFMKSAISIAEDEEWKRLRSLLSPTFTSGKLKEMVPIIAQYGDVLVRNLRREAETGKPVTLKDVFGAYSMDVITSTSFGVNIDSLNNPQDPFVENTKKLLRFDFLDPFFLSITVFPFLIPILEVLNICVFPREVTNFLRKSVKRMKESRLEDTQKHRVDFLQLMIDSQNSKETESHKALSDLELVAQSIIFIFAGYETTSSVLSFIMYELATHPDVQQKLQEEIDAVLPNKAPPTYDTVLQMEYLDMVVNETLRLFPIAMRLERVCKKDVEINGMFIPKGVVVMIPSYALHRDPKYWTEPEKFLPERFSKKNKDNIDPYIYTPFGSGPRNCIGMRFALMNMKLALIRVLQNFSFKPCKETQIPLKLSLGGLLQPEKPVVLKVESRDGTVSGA
Sequence of Cytochrome P450 2D6 (Homo sapiens) (P10635 whole entry, looked up): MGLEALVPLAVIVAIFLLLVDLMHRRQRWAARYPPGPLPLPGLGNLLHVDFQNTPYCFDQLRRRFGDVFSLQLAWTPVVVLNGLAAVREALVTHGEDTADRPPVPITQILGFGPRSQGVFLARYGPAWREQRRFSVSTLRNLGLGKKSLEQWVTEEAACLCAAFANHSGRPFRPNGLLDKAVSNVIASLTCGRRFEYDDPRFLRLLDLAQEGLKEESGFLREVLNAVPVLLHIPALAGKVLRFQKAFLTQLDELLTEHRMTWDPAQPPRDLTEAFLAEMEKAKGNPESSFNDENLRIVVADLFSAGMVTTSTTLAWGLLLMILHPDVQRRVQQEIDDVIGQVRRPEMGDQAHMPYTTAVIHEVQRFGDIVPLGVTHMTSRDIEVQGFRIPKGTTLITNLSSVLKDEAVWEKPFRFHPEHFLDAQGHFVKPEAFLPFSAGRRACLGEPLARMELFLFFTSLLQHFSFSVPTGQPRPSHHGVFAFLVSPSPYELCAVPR
Sequence of Cytochrome P450 2C19 (Homo sapiens) (P33261 whole entry, looked up): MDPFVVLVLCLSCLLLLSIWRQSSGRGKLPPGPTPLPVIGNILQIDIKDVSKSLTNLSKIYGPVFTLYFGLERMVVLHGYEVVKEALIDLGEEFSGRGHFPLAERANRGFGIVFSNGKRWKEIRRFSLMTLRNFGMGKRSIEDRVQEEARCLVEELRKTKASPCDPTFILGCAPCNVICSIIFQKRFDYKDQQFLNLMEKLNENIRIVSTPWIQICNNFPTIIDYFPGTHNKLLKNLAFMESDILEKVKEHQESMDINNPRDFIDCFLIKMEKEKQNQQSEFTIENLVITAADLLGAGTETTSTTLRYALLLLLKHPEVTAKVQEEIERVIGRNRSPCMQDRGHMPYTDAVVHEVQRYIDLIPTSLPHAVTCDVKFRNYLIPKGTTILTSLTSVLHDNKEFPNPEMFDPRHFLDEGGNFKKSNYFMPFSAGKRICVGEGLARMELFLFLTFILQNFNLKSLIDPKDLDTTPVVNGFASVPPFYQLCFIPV
Sequence of Cytochrome P450 2C9 (Homo sapiens) (P11712 whole entry, looked up): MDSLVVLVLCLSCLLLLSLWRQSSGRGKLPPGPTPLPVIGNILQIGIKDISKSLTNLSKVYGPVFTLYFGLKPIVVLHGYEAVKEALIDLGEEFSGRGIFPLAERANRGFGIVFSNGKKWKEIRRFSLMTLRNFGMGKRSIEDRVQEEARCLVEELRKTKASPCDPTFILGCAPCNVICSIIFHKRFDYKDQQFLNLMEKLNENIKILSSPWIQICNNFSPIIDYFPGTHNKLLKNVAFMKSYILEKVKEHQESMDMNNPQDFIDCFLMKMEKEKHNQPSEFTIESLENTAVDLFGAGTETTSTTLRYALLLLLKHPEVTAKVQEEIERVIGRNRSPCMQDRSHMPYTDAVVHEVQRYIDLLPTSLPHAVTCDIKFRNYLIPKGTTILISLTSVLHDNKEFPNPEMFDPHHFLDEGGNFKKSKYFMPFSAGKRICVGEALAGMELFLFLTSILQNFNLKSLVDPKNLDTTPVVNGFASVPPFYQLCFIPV

COc1ccc(C(=O)N2CCC3(CC2)CN(c2ccccc2)C3)cc1
inactive: Potency [1] > 11.4 µM | activity change, negative = inhibition [2] -16.2% | activity change, negative = inhibition [3] 5.84% | activity, negative = inhibition [4] -21.3% | Potency [5] > 46 µM | Potency [6] | Potency [7]

O=C(O)/C(Cc1ccc([N+](=O)[O-])cc1)=N/O
inactive: Potency [1] > 11.4 µM | activity change, negative = inhibition [2] 3.45% | activity change, negative = inhibition [3] -0.295% | activity, negative = inhibition [4] 7.71% | Potency [5] > 9.22 µM | Potency [6] | Potency [7]

O=C(O)[C@@H]1CCCN1Cc1cc2ccccc2c2ccccc12
inactive: Potency [1] > 11.4 µM | activity change, negative = inhibition [2] 21.6% | activity change, negative = inhibition [3] 17.3% | activity, negative = inhibition [4] 2.3% | Potency [5] > 9.22 µM | Potency [6] | Potency [7]

Cc1noc(C)c1C(=O)N1CCC2(CC1)CN(c1cccc(-c3ccccc3)c1)C2
inactive: Potency [1] > 11.4 µM | activity change, negative = inhibition [2] -13.8% | activity change, negative = inhibition [3] 5.64% | activity, negative = inhibition [4] -11.6% | Potency [5] > 46 µM | Potency [6] | Potency [7]

O=C(O)c1ccncc1.O=C(O)c1ccncc1.[Cl][Pt]([Cl])([Cl])[Cl]
inactive: Potency [1] > 11.4 µM | activity change, negative = inhibition [2] 2.72% | activity change, negative = inhibition [3] -19.9% | Potency [8] > 46 µM | Potency [5] > 9.22 µM | Potency [6] | Potency [7]

N=C(N)c1ccc(-c2ccc(-c3ccc(C(=N)N)cc3)o2)cc1
inactive: Potency [1] > 11.4 µM | activity change, negative = inhibition [2] 7.04% | activity change, negative = inhibition [3] 7.72% | activity, negative = inhibition [4] 10.3% | Potency [5] > 9.22 µM | Potency [6] | Potency [7]

O=S(=O)(O)c1cc(O)c2c(O)c(N=Nc3cccc4ccccc34)c(S(=O)(=O)O)cc2c1
inactive: Potency [1] > 11.4 µM | activity change, negative = inhibition [2] -2.93% | activity change, negative = inhibition [3] -6.39% | activity, negative = inhibition [4] 4.42% | Potency [8] > 46 µM | Potency [5] > 9.22 µM | Potency [7] | activation [9] -26.6%

O=C(O)C[C@H](Nc1ccccc1)C(=O)O
inactive: Potency [1] > 11.4 µM | activity change, negative = inhibition [2] 0.63% | activity change, negative = inhibition [3] 19.5% | Potency [8] > 46 µM | Potency [5] > 9.22 µM | Potency [6] | Potency [7]

N#CCCn1c(=O)c(-c2cc(F)cc(F)c2)nc2cnc(Oc3cccc(Cl)c3)nc21
inactive: Potency [1] > 11.4 µM | activity change, negative = inhibition [2] -12.5% | activity change, negative = inhibition [3] -4.95% | activity, negative = inhibition [4] 12.5% | Potency [5] > 46 µM | Potency [7] | Potency [10]

O=S(=O)(O)c1cc(S(=O)(=O)O)c2c(N=Nc3cccc4ccccc34)c(O)ccc2c1
inactive: Potency [1] > 11.4 µM | activity change, negative = inhibition [2] 4.87% | activity change, negative = inhibition [3] 21.1% | activity, negative = inhibition [4] 5.07% | Potency [8] > 46 µM | Potency [5] > 9.22 µM | Potency [7] | Potency [11] | activity change, negative = inhibition [12] -5.78% [at 11.4 µM] | Potency [13] | Potency [14]

O=C(O)c1oc(C(=O)O)c(C(=O)O)c1C(=O)O
inactive: Potency [1] > 11.4 µM | activity change, negative = inhibition [2] 10.9% | activity change, negative = inhibition [3] 7.7% | Potency [8] > 46 µM | Potency [5] > 9.22 µM | Potency [6] | Potency [7]

C[C@@]1(CO)[C@H](O)CC[C@]2(C)[C@@H]1CC[C@H]1C[C@H]3C[C@]12CC[C@]3(O)COC(=O)CN
inactive: Potency [1] > 11.4 µM | activity change, negative = inhibition [2] 5.13% | activity change, negative = inhibition [3] 23.5% | Potency [8] > 46 µM | Potency [5] > 9.22 µM | Potency [6] | Potency [7]

CN1CCC[C@@H]1c1cccnc1.O=C(O)c1ccccc1O.O=C([OH2+])c1ccccc1O.O=C([OH2+])c1ccccc1O.O=C([OH2+])c1ccccc1O.[Mn]
inactive: Potency [1] > 11.4 µM | activity change, negative = inhibition [2] 13.3% | activity change, negative = inhibition [3] -2.84% | activity, negative = inhibition [4] -11.4% | Potency [6] | Potency [7]

OC[C@@H]1CCC[C@H](n2cnc3c(=S)nc[nH]c32)O1
inactive: Potency [1] > 11.4 µM | activity change, negative = inhibition [2] 1.32% | activity change, negative = inhibition [3] 24.8% | Potency [8] > 46 µM | Potency [5] > 9.22 µM | Potency [6] | Potency [7]

NC(=O)NCCS[C@H]1CCCC[C@@H]1O
inactive: Potency [1] > 11.4 µM | activity change, negative = inhibition [2] 3.84% | activity change, negative = inhibition [3] 3.5% | Potency [8] > 46 µM | Potency [5] > 9.22 µM | Potency [6] | Potency [7]

O=C(O)CN(CCN(CC(=O)O)CC(=O)O)CC(=O)O.[Mn]
inactive: Potency [1] > 11.4 µM | activity change, negative = inhibition [2] -0.063% | activity change, negative = inhibition [3] 7.91% | activity, negative = inhibition [4] 8.71% | Potency [6] | Potency [7]

O=c1oc2ccccc2c(O)c1/C=N/c1nc(-c2ccc(O)c(O)c2)cs1
inactive: Potency [1] > 11.4 µM | activity change, negative = inhibition [2] -3.14% | activity change, negative = inhibition [3] 27.7% | activity, negative = inhibition [4] -11.7% | Potency [5] > 9.22 µM | Potency [6] | Potency [7]

COc1ccc(-n2c(=O)c(-c3cccs3)nc3cnc(Oc4ccccc4)nc32)cc1
inactive: Potency [1] > 11.4 µM | activity change, negative = inhibition [2] -6.68% | activity change, negative = inhibition [3] -26.9% | Potency [8] > 9.22 µM | Potency [5] > 46 µM | Potency [6] | Potency [7]
